Out of some 190,000 compounds screened, about 4,000 (2.1%) were called active. No stated cut-off is given here; in the data, active means inhibition above about 58%; inactive means the rest, inconclusive results apart; tested in S. cerevisiae. What follows is part of a selection rich in actives, with near analogues and random picks from the rest.

A short description of this assay: growth inhibition of WT strain, primary screen, mitochondrial fusion inhibitor project, WT and mutant strains, chemical genetic (AID 1362). Particulars: mitochondrial fusion phenotypic screen, at 10 µM.
Where [1] appears, read: WT strain, growth inhibition, stronger effect = higher value.

`O=[N+]([O-])c1ccc2c(c1)C(N1CCOCC1)/C(=C/C1(O)CCCCC1)O2` (centres undefined): the inhibition (as a rule, the drop in the measured response relative to a control, in per cent) is, setting by setting: under setting [1], -4.01% (inactive); (mutant strain inhibition) 0.41%.
For `O=C(Nc1ccccc1F)c1ccc(Cn2cc(Br)cn2)cc1`, in that order: 10.6% (inactive) and -0.75%.
In the same order, the values of `NC(=O)c1sc2nc3c(c(-c4ccccc4)c2c1N)CCC3` are -6.05% (inactive) and -18.6%.
Take `CC(C)(C)Oc1ncc(Br)c(OC(C)(C)C)n1`: the inhibition under setting [1] was 18.5% (inactive) and the inhibition (mutant strain inhibition) was 15.1%.
In the same order, the values of `CCNC(=S)N(CCc1c(C)[nH]c2ccc(C)cc12)Cc1ccco1` are 22.5% (inactive) and -3.3%.
For `CC(C)N1C(=S)SC(C)(C)C1n1oc(=O)n(-c2ccc(Cl)c(Cl)c2)c1=O` (centres undefined), in that order: 76.3% (active) and 19.9%.
For `COc1cc(/C=C/C(=O)OCC(=O)NC(=O)NCc2ccccc2)ccc1OCC#N`, in that order: 6.54% (inactive) and 3.13%.
`CCC(=O)c1ccc(OCC(O)CN2CCN(c3cccc(C(F)(F)F)c3)CC2)cc1` (centres undefined): the inhibition was 10.7% (inactive) under setting [1] and 17.1% (mutant strain inhibition).
In the same order, the values of `Cc1cc(C)cc(NC(=S)NCCc2c[nH]c3ccccc23)c1` are 70.2% (active) and 27.3%.
In the same order, the values of `O=C(COc1ccc(S(=O)(=O)N2CCCCC2)cc1)NCc1ccccn1` are 14.7% (inactive) and 2.79%.
For `C/C(N)=C(/C#N)C(=O)COC(=O)CNS(=O)(=O)c1ccc(C)cc1`, in that order: -9.23% (inactive) and 5.26%.
On to `COc1ccc(CN2CCNC(=O)C2CC(=O)N(C)Cc2ccccn2)cc1OC` (centres undefined), for which the inhibition by setting is: under setting [1], -6.3% (inactive); (mutant strain inhibition) -4.12%.
In the same order, the values of `c1ccc(Nc2nc(N3CCOCC3)c3ccccc3n2)cc1` are 44.7% (inactive) and 45.5%.
In the case of `NS(=O)(=O)c1cccc(NC(=O)CSc2nc3ccccc3n2-c2ccccc2)c1`, the inhibition runs as follows: under setting [1], -7.39% (inactive); (mutant strain inhibition) 1%.
On to `FC(F)(F)c1cc(-c2ccco2)nc(N2CCOCC2)n1`, for which the inhibition is 7.84% (inactive) under setting [1] and 9.26% (mutant strain inhibition).
In the same order, the values of `Cc1cc(C)n(-c2nc(SCC(=O)N3CCCC3)c3c4c(sc3n2)CCCC4)n1` are 62% (active) and 38.4%.
With `COc1ccc(C(=O)N2CC3(C)CC2CC(C)(C)C3)cc1OC` (centres undefined), the inhibition was -9.9% (inactive) under setting [1] and 6.2% (mutant strain inhibition).
As for `CCOC(=O)c1c(C)[nH]c2c1-c1ccccc1C(=O)C2=O`, the inhibition is, setting by setting: under setting [1], 46.9% (inactive); (mutant strain inhibition) 15%.
Take `O=C(Nc1ccc2cn[nH]c2c1)c1ccc(S(=O)(=O)N2CCOCC2)cc1`: the inhibition is, setting by setting: under setting [1], 2.7% (inactive); (mutant strain inhibition) 11.1%.
In the same order, the values of `CC1(C)C=C2[C@H]3CC[C@@H]4[C@@]5(C)CCC(=O)C(C)(C)[C@@H]5CC[C@@]4(C)[C@]3(C)CC[C@@]2(C(=O)O)CC1` are 59.1% (active) and -18.6%.
For `COc1ccc(CN2CC(C(=O)NCCN3CCN(c4ccccc4F)CC3)CC2=O)cc1` (centres undefined), in that order: 5.07% (inactive) and 14.3%.
Turning to `Cc1ccc(NC(=O)CC2S/C(=N/N=C3\CCCc4ccccc43)NC2=O)cc1` (centres undefined), the inhibition runs as follows: under setting [1], 83.8% (active); (mutant strain inhibition) 33.5%.
With `C=CCNC(=S)NNC(=O)c1ccc(Br)o1`, the inhibition under setting [1] is -3.81% (inactive) and the inhibition (mutant strain inhibition) was 3.41%.
As to `CC(C)c1ccc2c(c1)c(SC(C)(C)C)c(CC(C)(C)C(=O)O)n2Cc1ccc(Cl)cc1`, the inhibition was 70.4% (active) under setting [1] and 23.5% (mutant strain inhibition).
In the same order, the values of `Cc1[nH]c2ccccc2c1/C=C(/C#N)C(=O)NC(C)C` are -14% (inactive) and -5.17%.
For `COc1cc(NC(=S)NCc2ccc(S(N)(=O)=O)cc2)cc(OC)c1`, in that order: -1.93% (inactive) and 4.18%.
For `O=C(CO/N=C/c1ccc(OC(F)F)cc1)NCc1ccc(F)cc1`, in that order: 16.7% (inactive) and 27%.
For `Oc1ccc(N2CCN(C(=S)NCc3ccccc3)CC2)cc1`, the inhibition by setting is: under setting [1], -2.43% (inactive); (mutant strain inhibition) 0.26%.
As for `COc1ccccc1Oc1ccc(S(=O)(=O)Nc2cccnc2)cc1`, the inhibition reads like this: under setting [1], 7.74% (inactive); (mutant strain inhibition) 7.52%.
As for `O=C(Cn1c(N2CCN(C/C=C/c3ccccc3)CC2)nc2ccccc21)c1ccccc1`, the inhibition runs as follows: under setting [1], 45.1% (inactive); (mutant strain inhibition) 41.5%.
For the compound `OCC1(Cc2ccccc2)CCN(Cc2cc3ccccc3o2)CC1`, the inhibition is 24.3% (inactive) under setting [1] and 36.2% (mutant strain inhibition).
As for `CCN1CN(Cc2ccccc2)CNC1=S`, the inhibition is, setting by setting: under setting [1], 1.7% (inactive); (mutant strain inhibition) 0.04%.
For `Cc1ccccc1NCC(=O)N/N=C\c1ccc([N+](=O)[O-])s1`, in that order: 66.5% (active) and 43.8%.
For `c1ccc(Nc2nc(-c3ccncc3)cs2)nc1`, in that order: 23.8% (inactive) and 27.6%.
Turning to `C=CCNc1ncnc2ccc(Br)cc12`, the inhibition by setting is: under setting [1], 6.92% (inactive); (mutant strain inhibition) 5.26%.
On to `COc1ccccc1N1N=C(c2cccs2)CC1c1ccccc1` (centres undefined), for which the inhibition under setting [1] is 52.7% (inactive) and the inhibition (mutant strain inhibition) was 33.7%.
For `C=CCC(CC=C)(C(N)=O)c1ccccc1`, in that order: -18.5% (inactive) and 6.11%.
For `CC1CCN(CCC(=O)Nc2ccccc2)CC1`, in that order: -7.63% (inactive) and -10%.
In the same order, the values of `CC(C)Oc1ccc(Cc2n[nH]c(=S)n2Cc2ccccc2)cc1Cl` are 66.9% (active) and 17.8%.
On to `CCOC(=O)c1cnc(-c2ccccc2)nc1Oc1ccc(C)cc1`, for which the inhibition was 21.7% (inactive) under setting [1] and -24.7% (mutant strain inhibition).
In the same order, the values of `Cc1ccc2nc(-c3ccccc3)cc(C(=O)O)c2c1` are 3.84% (inactive) and 0.25%.
For `Cc1cc(C)c(C2C3=C(Nc4c2c(C)nn4-c2ccccn2)c2ccccc2C3=O)c(C)c1` (centres undefined), in that order: 78.7% (active) and 55%.

The values are drawn from PubChem BioAssay AID1362 (SRMLSC, 2008).
